Screens: PubChem BioAssay, Sanford-Burnham Center for Chemical Genomics
CYP2C19 act: human CYP2C19 activators, primary screen, biochemical, luminescence | Cytochrome P450 2C19 (Homo sapiens), P33261 | recombinant CYP2C19, luciferin-H EGE luminescence; active compounds read high; 0 = fully inhibited enzyme, 1 = untreated enzyme | activation factor at 5 µM | 96,000 tested, under 10 active | AID 1025, 2008;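 active = activation factor of at least 2 at 5 µM in the primary screen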;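 note: 0 = wells with 2.5 mM tranylcypromine and 1 = vehicle-only wells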
CYP2C9 activ: human CYP2C9 activators, primary screen, biochemical, luminescence. recombinant CYP2C9, luciferin-H conversion; active compounds read high; factor 1 = untreated enzyme, 0 = blocked. Cytochrome P450 2C9 (Homo sapiens), P11712. 96,000 compounds, 1.4% hits. activation factor at 5 µM. AID 1024, 2008;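 active = activation factor of 2 or more for CYP2C9 at a 5 µM dose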;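 note: 0 = sulfaphenazole-blocked wells and 1 = vehicle-only wells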
PTK2B oligo ant: antagonists of Pyk2 self-association, primary screen, Q293 cells, FERM NanoBiT luminescence, HTS; 99,000 compounds, 0.83% hits; z-score (the deposit names both 25 µM and 10 µM); active compounds read low;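 active = Z-score of -3 or lower, scaled per plate to the spread of control and sample wells; inactive = z-score above -3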;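 note: negative z-score means lost luminescence so less FERM oligomerization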
CYP2C9 inh: blockers of cytochrome P450 2C9 activity – biochemical, luminescence, ADME assay, primary screen; P11712; CYP2C9 Supersomes, luciferin-H conversion; inhibition, % at 5 µM; 96,000 compounds, 20% hits;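 active = blocking of liver enzyme CYP2C9 beyond about 50% at 5 µM, limit read from the data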
CYP2C19 inhib: blockers of cytochrome P450 2C19 activity – biochemical, luminescence, ADME assay, primary screen. P33261. CYP2C19 Supersomes, luciferin-H EGE luminescence, 30 min. inhibition, % at 5 µM. 96,000 compounds, 21% hits;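 active = CYP2C19 inhibition above a set limit at 5 µM in the primary screen, cut at about 50% in these data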;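 note: plate controls were negative control wells for no effect and 2.5 mM tranylcypromine positive control for full effect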
* hit, by the source's call; · = no result shown. In the library only some 28% were active in any assay of this set; here they are far more common.

SMILES	CYP2C19 act	CYP2C9 activ	PTK2B oligo ant	CYP2C9 inh	CYP2C19 inhib
COc1ccc(C(=O)CC2OC(=O)c3c2ccc(OC)c3OC)cc1 (stereo not drawn)	0.2	0.7	0.76	34	80*
N#Cc1c(SCC(=O)O)nc(-c2ccccc2)c2c1CCCC2	1	0.7	-0.96	29	0
CN1CCN(c2ccc([N+](=O)[O-])cc2C(=O)c2ccc(Cl)cc2)CC1	0.4	0.9	-0.48	14	58*
O=C(OCC(=O)c1cccs1)c1ccc(NC(=O)c2ccco2)cc1	0.8	0.9	-0.09	12	21
COCCCN1C(=O)C(=O)/C(=C(/O)c2ccc(OC(C)C)c(C)c2)C1c1ccncc1 (stereo not drawn)	1.1	1	2.2	-3	-9
COc1ccc(N2CCN(C(=S)Nc3cccc(C)c3C)CC2)cc1	1	1.1	0.25	-9	-5
O=C(CC1CCCCC1)NCc1cn2ccsc2n1	0.6	0.5	-0.29	53*	37
CCOc1c2c(nc3ccc(Cl)cc13)CCC2	1	0.9	0.04	11	2
CCOC(=O)NC(=O)CSc1nnnn1-c1ccccc1	0.5	1.9	1.4	-94	46
CCOc1cccc(-c2cc(-c3n[nH]c(=S)n3CC)c3ccccc3n2)c1	0.8	0.7	-0.7	32	24
COc1ccc(CCNC(=O)CN(c2ccc(OC)c(OC)c2)S(C)(=O)=O)cc1	0.6	0.2	0.39	80*	38
COc1ccccc1N1CCN(C(=O)Nc2cccc(Cl)c2)CC1	0.7	1.2	0.77	-18	33
Cc1cc(S(=O)(=O)N2CCCC2C(=O)N2CCOCC2)c(C)cc1Cl (stereo not drawn)	0.4	3*	0.49	-199	63*
COc1ccccc1CNC(=O)CCS(=O)(=O)c1cccs1	0.2	1.9	0.41	-88	83*
Cc1ccc(-n2nnnc2SCC(=O)Nc2ccccc2N2CCCCC2)cc1C	0.2	0.9	-0.27	11	80*
COc1cc(C(=O)N2CCN(C/C=C/c3ccccc3)CC2)cc(OC)c1OC	·	·	0.87	·	·
COc1ccc(NC(=O)CN2CCN(CC(=O)Nc3cc(OC)cc(OC)c3)CC2)cc1	0.4	0.4	0.58	61*	56*
Cc1cc(OCC(=O)Nc2ccc(OCc3ccccc3)cc2)nc(C(C)C)n1	1	0.9	0.35	14	1
Cc1ccc(N2C(=O)[C@@H]3Cc4ccccc4CN3C2=O)cc1	1	1.2	1.1	-17	3
O=C(CCl)Nc1ccc(Oc2cnc3ccccc3n2)cc1	0.7	1.8	-0.5	-76	35
CCN(CCNC(=O)C1CCN(c2nnc(-n3cccc3)s2)CC1)c1ccccc1	0.2	0.1	·	87*	83*
CC1CN=C(N(Cc2ccccc2)C(=O)Nc2ccccc2)S1 (stereo not drawn)	0.8	0.5	-0.01	47	18
CCOC(=O)C(NC(C)=O)(N1CCOCC1)C(F)(F)F (stereo not drawn)	1	1	·	-4	4
Cn1c(=O)oc2cc(S(=O)(=O)N3CCC4(CC3)OCCO4)ccc21	0.2	1	1.1	-2	75*
COC(=O)c1cc(S(=O)(=O)N2CCOCC2)ccc1Sc1ccccc1N	0.9	0.6	-0.86	37	5
SMILES	CYP2C19 act	CYP2C9 activ	PTK2B oligo ant	CYP2C9 inh	CYP2C19 inhib
C=CCN(C(=O)COc1ccccc1)c1nnc(-c2ccncc2)s1	0.1	0.5	0.36	52*	87*
COC(=O)c1cccc(NC(=O)c2nn(C(C)C)c(=O)c3ccccc23)c1	0.9	0.6	-0.81	39	7
CC(=O)Nc1ccc(S(=O)(=O)N2CCNC(=O)CC2)cc1	1.1	1	1.1	0	-9
O=C(CN1CCC(C(=O)c2ccc(F)cc2)CC1)Nc1ccccc1	0.6	0.4	1.2	57*	37
O=c1c2nnn(Cc3ccccc3)c2ncn1C/C=C/c1ccccc1	0.9	0.9	·	11	9
O=S(=O)(c1ccc2nc(Cc3ccccc3)[nH]c2c1)N1CCOCC1	0.6	0.5	-1	47	36
N#Cc1ccsc1NC(=O)CN1CCN(S(=O)(=O)c2ccc3ccccc3c2)CC1	·	·	0.57	·	·
CCn1c(C)nc2cc(S(=O)(=O)N3CCCC3)ccc21	0.9	1.3	1.6	-35	13
CCOc1ccccc1C(=O)N1CCC(n2nnc3cc(C(F)(F)F)ccc32)CC1	0.3	0.5	0.64	53*	68*
